KAT2A inh: qHTS Assay for Inhibitors of GCN5L2; Histone acetyltransferase KAT2A (Homo sapiens), Q92830; Potency, µM (doses to about 58.9 µM), for the others: at the top dose activity change, negative = inhibition, usual class: inhibitors; 0.21% of 390,000 active; GCN5L2 HAT assay, ThioGlo1 CoA-SH fluorescence; AID 504327, 2011; also: % is scaled to controls: 0 for no effect and ±100 for the full control effect
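GCN5L2 (20nM final) in 50mM HEPES, 0.1mM EDTA pH 7.5, 0.01% Tween-20 was preincubated 15 min at room temperature with compound, then given ThioGlo1 (50uM), H3(1-25) peptide (75uM) and acetyl-CoA (70uM); CoA-thiol fluorescence (Ex340/Em540) was read at 0 and 20 min.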
Pol kappa inh-1: qHTS for Inhibitors of Polymerase Kappa | DNA polymerase kappa (Homo sapiens), Q9UBT6 | purified Pol kappa, fluorescent DNA synthesis assay, 10 min | Potency, µM (doses to about 107 µM), for inactives: at the highest dose activity, negative = inhibition, most hits filed as inhibitors | 0.53% of 400,000 active; also: % is scaled to controls: 0 for no effect and ±100 for the full control effect
Target sequence (Q9UBT6 whole entry, looked up): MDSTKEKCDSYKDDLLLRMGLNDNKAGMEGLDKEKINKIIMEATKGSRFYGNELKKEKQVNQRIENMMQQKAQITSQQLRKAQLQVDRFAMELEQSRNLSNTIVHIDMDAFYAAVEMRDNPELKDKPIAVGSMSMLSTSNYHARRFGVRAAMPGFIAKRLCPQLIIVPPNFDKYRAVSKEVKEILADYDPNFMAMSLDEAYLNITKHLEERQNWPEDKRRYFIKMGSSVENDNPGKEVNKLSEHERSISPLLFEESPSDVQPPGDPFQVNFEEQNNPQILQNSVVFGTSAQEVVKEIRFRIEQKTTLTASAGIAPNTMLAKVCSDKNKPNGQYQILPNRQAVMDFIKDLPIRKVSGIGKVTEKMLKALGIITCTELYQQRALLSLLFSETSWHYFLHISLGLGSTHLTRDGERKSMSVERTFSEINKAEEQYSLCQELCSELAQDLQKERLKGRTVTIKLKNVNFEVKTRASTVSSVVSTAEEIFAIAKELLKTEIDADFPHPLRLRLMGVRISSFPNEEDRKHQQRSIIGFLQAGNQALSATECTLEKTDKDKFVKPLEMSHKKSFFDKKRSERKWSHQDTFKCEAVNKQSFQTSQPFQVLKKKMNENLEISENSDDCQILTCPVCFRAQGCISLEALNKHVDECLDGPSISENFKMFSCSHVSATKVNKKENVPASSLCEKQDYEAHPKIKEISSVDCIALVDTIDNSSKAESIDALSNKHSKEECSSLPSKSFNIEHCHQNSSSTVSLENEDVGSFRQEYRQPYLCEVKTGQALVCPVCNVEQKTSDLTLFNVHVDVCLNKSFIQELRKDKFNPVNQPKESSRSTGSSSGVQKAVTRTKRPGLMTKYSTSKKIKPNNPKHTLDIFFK
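Fluorescent qHTS in 1536-well format: enzyme (10 nM) and compound sat 15 min at room temperature before 50 nM substrate (final) was added. Signal taken at 0 and 10 min; no-enzyme buffer wells were negative controls.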
Pol beta inh: qHTS Assay for Inhibitors of DNA Polymerase Beta. Pol beta primer extension/strand displacement, fluorescence kinetic. Potency, µM (titrated, usually from 114 µM), without a hit: top-dose activity change, negative = inhibition, actives largely listed as inhibitors. 1.3% of 340,000 active; also: % is scaled to controls: 0 for no effect and ±100 for the full control effect
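Curves were derived by four-parameter Hill fits of normalized qHTS data. The kinetic fluorescent primer-extension read was taken at 0 and 10 min after 50 nM substrate, following a 15 min room-temperature preincubation of 10 nM enzyme with compounds.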
GLS inhibitor: qHTS for Inhibitors of Glutaminase (GLS). Potency, µM (highest dose often 45.5 µM), without a hit: top-dose activity change, negative = inhibition, usual class: inhibitors. 0.21% of 410,000 active. GLS enzymatic activity, qHTS titration; also: % is scaled to controls: 0 for no effect and ±100 for the full control effect
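Human kidney-isoform GLS in 45 mM KH2PO4 pH 8.2, 0.02% Tween-20, with compound, started with 1mM L-Glutamine (added stock). Glutamate oxidase/HRP/Amplex red coupled fluorescence read at start and after 30 min at RT.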
Pol eta inh-1: qHTS for Inhibitors of Polymerase Eta | DNA polymerase eta (Homo sapiens), Q9Y253 | recombinant Pol eta, fluorescent DNA replication assay | Potency, µM (top dose mostly 114 µM), without a hit: at the top dose activity change, negative = inhibition, hits mostly inhibitors | 1.2% of 390,000 active | AID 588591, 2011; also: % is scaled to controls: 0 for no effect and ±100 for the full control effect
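Fluorescent replication assay: 50 nM final substrate added after a 15 min room-temperature compound preincubation with 10 nM enzyme. Signal taken at 0 min and again at 10 min.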
Pol iota inh: qHTS for Inhibitors of Polymerase Iota; DNA polymerase iota (Homo sapiens), Q9UNA4; Pol iota fluorescent replication assay, 10 min; Potency, µM (series often up to 115 µM), for inactives: top-dose activity, negative = inhibition, most hits filed as inhibitors; 1% of 390,000 active; AID 588590, 2011
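Fluorescent replication assay read twice, at 0 min and 10 min after adding 50 nM (final) substrate. Enzyme (10 nM) and compounds were first incubated 15 min at room temperature; enzyme-free buffer wells were negative controls.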
PGK validate: qHTS for inhibitors of Phosphogylcerate Kinase: Hit Validation Screen. 79% of 500 active. TbPGK coupled GAPDH assay, Kinase-Glo luminescence. AID 686980, 2013. shares compounds with Pol kappa inh-1. Potency, µM (highest dose often 57.5 µM), without a hit: at the top dose activity change, negative = inhibition, actives largely listed as inhibitors; also: % is scaled to controls: 0 for no effect and ±100 for the full control effect; nearly all actives have a fitted effect of over 65% in size
Pol iota confirm: qHTS for Inhibitors of Polymerase Iota: Confirmatory Assay for Cherry-picked Compounds | 77% of 1,500 active | Pol iota primer extension, TAMRA/BHQ fluorescence | shares compounds with Pol kappa inh-1 | AID 720496, 2013 | Potency, µM, actives largely listed as inhibitors
Pol kappa inh-2: qHTS for Inhibitors of Polymerase Kappa: Confirmatory Assay for Cherry-picked Compounds; AID 720501, 2013; Potency, µM, usual class: inhibitors; shares compounds with Pol eta inh-1; purified Pol-kappa, fluorescent strand-displacement substrate; 76% of 920 active
Pol eta inh-2: qHTS for Inhibitors of Polymerase Eta: Confirmatory Assay for Cherry-picked Compounds; 64% of 2,600 active; shares compounds with Pol eta inh-1; Potency, µM, most hits filed as inhibitors; Pol eta primer extension, TAMRA/BHQ fluorescence, 10 min
* hit, by the source's call; i = inactive; ? = inconclusive; / = no result shown; [ ] = another dose, or the depositor's remark. Only some compounds are listed: those with a hit (about 2.4% of all), similar ones and a draw of the others. Calls follow the shape of the dose curve; as a rule, active = well fitted curve in the direction sought with a large enough effect; inconclusive = small, poorly fitted or top-dose-only effect, or another doubt; inactive = no such curve, though single readings can be large; an effect the other way counts as inactive or inconclusive. Potency is read from the fitted curve at half-maximal effect.

SMILES	KAT2A inh	Pol kappa inh-1	Pol beta inh	GLS inhibitor	Pol eta inh-1	Pol iota inh	Pol iota confirm	Pol eta inh-2	others
O=C(NCCCN1CCOCC1)c1cc(-c2ccco2)nc2ccccc12	-28%	79µM*	/	116%	11µM*	10µM*	34*	38*	Pol kappa inh-2=17*
CC1=Nc2ccccc2/C1=C\c1nc(-c2ccc(F)cc2)oc1O	-6%[0.501 µM]	?	35µM*	5%	?	?	?	34*
Cc1cc(C)cc(N2Cc3ccccc3C2)c1	-2%	2%	18%	6%	-18%	24%	/	/
Cc1ccc(C)c(NC(=O)Cn2cc(S(=O)(=O)Cc3cccc(Cl)c3)c3ccccc32)c1	-4%	2%	9%	0%	-1%	15%	/	/
Cc1ccc(S(=O)(=O)N2CCN(c3nc(-c4ccc(C)s4)nc4ccccc34)CC2)cc1	/	-15%	/	/	/	?	/	/
O=C(NCc1ccccc1)c1ccc(NC(=O)C2CCCC2)cc1	/	0%	/	0%	-18%	36%	/	/	PGK validate=1%
O=C(Nc1ccc(S(=O)(=O)Nc2nccs2)cc1)c1cccc(F)c1	-5%	0%	-7%	-8%	-6%	14%	/	/
O=c1c(OC2OC(CO)C(O)C(O)C2OC2OC(CO)C(O)C(O)C2O)c(-c2ccc(O)cc2)oc2cc(O)cc(O)c12 (stereo not given)	?	50µM*	22µM*	-30%	11µM*	28µM*	?	?
CN(C)C(CNC(=O)c1cc(-c2ccco2)nc2ccccc12)c1ccccc1 (stereo not given)	?	25µM*	/	?	11µM*	?	34*	76*
Cc1ccc2nc3[nH]c(=O)[nH]c(=O)c3c(N)c2c1	/	11%	/	-9%	-28%	19%	?	/
Oc1ccc(/C=N/NC(=S)Nc2cccnc2)c(O)c1O	-9%	2.2µM*	?	4.5µM*	?	?	2.7*	3*	Pol kappa inh-2=3*
Cc1ccc(C=C2C(=O)c3ccccc3C2=O)o1	-2%	?	14µM*	-27%	13µM*	22µM*	47*	48*	Pol kappa inh-2=42*
CCCCCCCCCCCCCCCCCCOP(=O)([O-])OC1CC[N+](C)(C)CC1	/	/	/	0%[20 µM]	/	/	/	/
O=C1COc2cc(S(=O)(=O)CCC(=O)N3CCN(c4cccc(Cl)c4)CC3)c(Cl)cc2N1	-10%	-2%	-2%	4%	-1%	-4%	/	/
O=S(=O)(NCCc1ccccc1)c1ccccc1Br	/	-1%	/	/	/	0%	/	/
CCCN(CCC)C(=O)Cn1c(SCc2cccc(C(F)(F)F)c2)nc2cccnc21	0%	0%	-3%	-3%	1%	20%	/	/
CCc1ccccc1Nc1nn2c(=O)c3ccc(C(=O)NCc4cccs4)cc3nc2s1	-3%	0%[60.1 µM]	8.9µM*	-22%	?	79µM*	?	/	Pol kappa inh-2=?
O=C(O)c1cccc(-c2ccc(/C=c3/sc4nc5ccccc5n4c3=O)o2)c1	-16%	22µM*	4µM*	13µM*	3.2µM*	?	3.8*	5.4*
C=C(C)C(=O)Nc1ccc2c(c1)OCCOCCOCCO2	2%	79µM*	10µM*	5%	22µM*	?	/	19*	PGK validate=?
O=S(=O)(O)c1cc(O)c(N=Nc2ccc(O)cc2O)c2ccccc12	/	20µM*	/	?	10µM*	/	19*	38*	PGK validate=23µM*;Pol kappa inh-2=34*
CCOC(=O)c1ccc(N2CSC3=C(C#N)C(c4ccc(OC)cc4OC)CC(=O)N3C2)cc1 (stereo not given)	?	-20%	0%	1%	-9%	-2%	/	/
CCOc1ccc(S(=O)(=O)N2CCN(c3nc(-c4ccccc4)nc4ccccc34)CC2)cc1	/	-7%	/	/	/	-7%	/	/
O=C1ON=C(c2ccccc2)/C1=C/c1ccc(-c2ccccc2[N+](=O)[O-])o1	20µM*	-24%	-27%	-7%	22µM*	?	?	48*
Cc1ccc(S(=O)(=O)Nc2ccc(Nc3ccccc3)cc2)cc1	-8%	1%	-5%	0%	-20%	35%	/	/
Cc1nnc(NC(=O)c2sc3nc(-c4cccs4)cc(C(F)(F)F)c3c2N)s1	-4%	?	35µM*	-2%	6.3µM*	28µM*	42*	67*
COc1cc2c(-c3ccc(O)cc3)nc3c(c(C)nn3-c3ccccc3)c2cc1OC	-6%	-11%	?	?	?	?	24*	67*
CCc1cccc2cc(C(O)CNC(C)(C)C)oc12 (stereo not given)	1%	-17%[60.1 µM]	/	/	/	/	/	/
Cc1cc(C(F)F)nn1CC(=O)NC1C(=O)N2C(C(=O)O)=C(CSc3nnnn3C)CSC12 (stereo not given)	-2%	-45%	13µM*	7%	28µM*	?	/	?	PGK validate=-24%
CCOC(=O)c1[nH]c(C)c(C(=O)Nc2ccc(F)cc2)c1C	3%	-19%	38%	-10%	-18%	7%	/	/
O=C(Nc1ccccc1)c1cccc(S(=O)(=O)Nc2cccc(F)c2)c1	-5%	-2%[60.1 µM]	-25%	0%	-23%	7%	/	/

Compound activity as filed in PubChem BioAssay.
